Assay outcomes deposited in PubChem BioAssay by National Center for Advancing Translational Sciences (NCATS).
uPA generation: qHTS for Inhibitors of Cell Surface uPA Generation; cell surface uPA generation assay, qHTS; Potency, µM (doses to about 38.3 µM), for the others: top-dose activity change, negative = inhibition, most hits filed as inhibitors; 330,000 compounds, 0.31% hits; AID 540303, 2011; active means well fitted inhibition curve with a large enough effect; inconclusive means small, poorly fitted or top-dose-only effect; inactive means no such curve, though single readings can be large or run the other way; tested in mouse RAW 264.7 cells; further: potency means the concentration at half of the fitted maximal effect; on the % scale 0 is the no-effect control and ±100 the full control effect; nearly all actives have a fitted effect of over 55% in size
VP16 counter: VP16 counterscreen qHTS for inhibitors of ROR gamma transcriptional activity; Potency, µM (doses to about 53.6 µM), for inactives: at the highest dose activity, negative = inhibition, most hits filed as inhibitors; 310,000 compounds, 3.5% hits; Drosophila S2 Gal4-VP16 UAS-luciferase, luminescence, 20 h; AID 2546, 2010;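 further: Gal4-VP16 expression switched on by copper sulfate through the metallothionein promoter; potency means the concentration at half of the fitted maximal effect; on the % scale 0 is the no-effect control and ±100 the full control effect; nearly all actives have a fitted effect of over 50% in size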
TRPV1 ag: HTS Assay for Compounds that Act as Agonists of the Vanilloid Receptor 1. Transient receptor potential cation channel subfamily V member 1 (Homo sapiens), Q8NER1. TRPV1-expressing cells, Fluo-8 calcium influx, agonist mode. activation, % at 8.33 µM. 320,000 compounds, 0.19% hits; in the data active means activation above about 80%; inconclusive means between about 30% and that limit; further: 0% is about no effect
Target sequence (Q8NER1 whole entry, looked up): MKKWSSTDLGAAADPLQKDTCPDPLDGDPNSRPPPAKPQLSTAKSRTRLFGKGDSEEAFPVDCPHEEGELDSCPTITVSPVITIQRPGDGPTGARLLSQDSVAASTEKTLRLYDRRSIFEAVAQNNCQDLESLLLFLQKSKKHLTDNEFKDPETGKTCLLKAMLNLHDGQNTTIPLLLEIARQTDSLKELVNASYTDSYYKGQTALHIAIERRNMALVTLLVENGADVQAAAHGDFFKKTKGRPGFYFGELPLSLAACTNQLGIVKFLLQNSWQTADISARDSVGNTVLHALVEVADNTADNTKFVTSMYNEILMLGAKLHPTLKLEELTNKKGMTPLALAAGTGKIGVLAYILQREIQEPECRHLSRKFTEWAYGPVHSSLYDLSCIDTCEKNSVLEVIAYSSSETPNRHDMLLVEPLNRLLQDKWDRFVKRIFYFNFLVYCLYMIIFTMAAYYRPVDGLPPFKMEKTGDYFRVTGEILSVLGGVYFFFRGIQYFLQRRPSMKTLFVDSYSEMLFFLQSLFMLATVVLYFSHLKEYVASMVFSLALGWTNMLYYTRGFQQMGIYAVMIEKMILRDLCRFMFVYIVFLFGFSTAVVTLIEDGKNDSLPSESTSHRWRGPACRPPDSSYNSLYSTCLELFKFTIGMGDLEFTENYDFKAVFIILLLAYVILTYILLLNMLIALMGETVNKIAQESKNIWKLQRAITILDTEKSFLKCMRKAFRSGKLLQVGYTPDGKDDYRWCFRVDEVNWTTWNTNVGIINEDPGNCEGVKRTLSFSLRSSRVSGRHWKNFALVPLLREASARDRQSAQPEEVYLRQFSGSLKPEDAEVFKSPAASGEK
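Fluo-8 calcium influx in TRPV1-expressing cells, kinetic read (ex 480/em 520 nm). Compound added and read 3 min for agonist activity, followed by capsaicin at EC20 final and 2 min further read for enhancement.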
RORg inh: qHTS for inhibitors of ROR gamma transcriptional activity; Drosophila S2 Gal4-RORgamma UAS-luciferase reporter, 20 h; 310,000 compounds, 5.4% hits; Potency, µM (highest dose often 53.6 µM), for the others: at the top dose activity change, negative = inhibition, hits mostly inhibitors; AID 2551, 2010; further: potency means the concentration at half of the fitted maximal effect; on the % scale 0 is the no-effect control and ±100 the full control effect; nearly all actives have a fitted effect of over 60% in size
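Stable Schneider cell line, Gal4 DNA-binding domain fused to ROR gamma, UAS-luciferase. Cmpd 1 hr RT → CuSO4 700 uM final → 20 hr RT → luciferase reagent 10 min → luminescence.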
TRPV1 potentiator: HTS Assay for Compounds that Act as Potentiators of the Vanilloid Receptor 1. potentiation, % at 8.33 µM. AID 540277, 2011. TRPV1-expressing cells, Fluo-8 calcium influx, capsaicin EC20 potentiation. 320,000 compounds, 0.02% hits. Transient receptor potential cation channel subfamily V member 1 (Homo sapiens), Q8NER1; in the data active means potentiation above about 80%; inconclusive means between about 30% and that limit; further: 0% is about no effect
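Fluo-8 calcium influx in TRPV1-expressing cells, kinetic read (ex 480/em 520 nm). Compound added and read 3 min for agonist activity, followed by capsaicin at EC20 final and 2 min further read for enhancement.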
The depositor's hits bear a star; i = inactive; ? = inconclusive; . = no result given; [ ] = remark or other dose. Most compounds without a hit are left out; they make up all but 5.8% or so of the library. Unless noted, the call rests on the fitted dose curve; in most records, active means well fitted curve in the direction sought with a large enough effect; inconclusive means small, poorly fitted or top-dose-only effect, or another doubt; inactive means no such curve, though single readings can be large; an effect the other way counts as inactive or inconclusive.

SMILES	uPA generation	VP16 counter	TRPV1 ag	RORg inh	TRPV1 potentiator
O=C(Oc1ccc(Br)cc1C(=S)N1CCCCC1)c1cc([N+](=O)[O-])cc([N+](=O)[O-])c1	-2%	-1%	-5	18µM*	-4
CS(=O)(=O)c1ccc(Cl)c(NC(=O)c2cc(S(=O)(=O)N3CCOCC3)ccc2N2CCCC2)c1	-3%	.	-9	.	10
CC1CCCC/C1=N\NC(=S)NCCc1ccccc1 (stereo unspecified)	-11%	1.8µM*	21	0.35µM*	-10
COc1ccc(C2/C=C\CN(S(=O)(=O)CC34CCC(CC3=O)C4(C)C)CC(=O)N2Cc2ccc(F)cc2)cc1 (stereo unspecified)	.	-1%	.	22%	.
CC1CCN(CCCn2c(=S)[nH]c3c(sc4ccccc43)c2=O)CC1	-4%	-24%	-2	11µM*	-6
O=c1[nH]nc(Cc2ncc(C(F)(F)F)cc2Cl)c2ccccc12	0%	-29%	0	?	2
CC(C)CCn1cnc2c(oc3nc4c(cc32)CCCC4)c1=O	?	?	0	10µM*	9
CN(C)c1ccc(/C=N\NC(=O)c2csnn2)cc1	-3%	18µM*	.	?	.
O=C(COC(=O)c1cccs1)NCc1ccco1	5%	-1%	-2	20%[10 µM]	2
C=CCNC(=S)Nc1ccc(C)c(S(=O)(=O)N2CCCCC2)c1	-1%	-1%	10	11µM*	-5
CCCc1nnc(NC(=O)CCC(=O)N2CCN(C3c4ccccc4-c4ccccc43)CC2)s1	0%	-3%	24	5%	-11
Cc1c(Cl)cccc1NC(CC(=O)c1ccccc1)C(=O)OCC(=O)c1cccs1 (stereo unspecified)	3%	7.9µM*	8	11µM*	15
COc1ccc(-c2csc(NC(=O)c3ccccc3NS(=O)(=O)c3ccc(F)c(F)c3)n2)cc1	-7%	4µM*	3	5.6µM*	?
COc1ccccc1NC1=C(C)C(=O)CC1	-12%	-4%	0	13µM*	8
Cc1ccc(NC(=S)NNS(=O)(=O)c2ccc3ccccc3c2)cc1Cl	1%	?	-7	11µM*	5
CCOc1nc(Nc2ccc(OC)c(Cl)c2)nc(OCC)n1	-11%	-4%	?	0%	-6
O=C(CSc1nnc(NC(=O)c2ccc3c(c2)OCO3)s1)NCc1ccco1	-7%	?	-3	13µM*	5
CCC(C)NC(=O)c1cc2c(=O)n3cccc(C)c3nc2s1 (stereo unspecified)	-2%	-14%	5	9%	-1
Cc1c(CC(=O)NCCCCCC(=O)O)c(=O)oc2cc3c(cc12)CCC(C)(C)O3	-1%	0%	1	14%	2
C=C(C(=O)c1ccccc1)C(C(=C)C(=O)c1ccccc1)c1ccc(OC)cc1	?	-8%	1	26%	?
Cn1cnnc1SCC(=O)Nc1nc(-c2ccccc2)cs1	-2%	-1%	89*	?	-3
O=C(CSc1n[nH]c(-c2ccccn2)n1)Nc1cccc(Cl)c1	-15%	2.8µM*	6	1.8µM*	7
O=S(=O)(NCCC1CC1(Cl)Cl)c1ccc(Cl)cc1 (stereo unspecified)	7%	?	8	5%	-4
COc1cccc(C=NNC(=O)c2ccncc2)c1O	-14%	.	.	.	.
Cc1sc2ncn(CC(=O)NCCCC(=O)N3CCN(Cc4ccc5c(c4)OCO5)CC3)c(=O)c2c1C	-4%	3%	-1	10%	2
SMILES	uPA generation	VP16 counter	TRPV1 ag	RORg inh	TRPV1 potentiator
Cc1cc(C(C)(C)C)oc1C(=O)N(CC(=O)NC1CCCC1)c1c(C)cccc1C	-9%	-5%[0.365 µM]	?	-27%	-11
CC[C@]12c3[nH]c4ccc(OC)cc4c3CCN1C(=O)C(CC(=O)NCCCOC)C[C@@H]2C(=O)N1CCN(C(=O)C2CC2)CC1 (stereo partly specified)	15%	.	.	.	.
COc1cccc(-c2n[nH]c(=S)n2Cc2ccco2)c1	-23%	?	1	16µM*	-6
CCCCCC(=O)Nc1ccc(C(=O)COC(=O)CN2C(=O)NC3(CCCC3)C2=O)cc1	-1%	.	13	.	5
O=C(CCCN1C(=O)c2ccccc2C1=O)Nc1ccc2c(c1)OCCO2	5%	7%	-2	15%	-2
Cc1c(C(=O)N(Cc2nccn2C)C(C)C)oc2c(F)cccc12	3%	-8%	4	-32%	-10
COc1ccc(NS(=O)(=O)c2ccc(-c3n[nH]c(=S)n3Cc3ccccc3)cc2)cc1	3%	-1%	-3	-41%	-20
Cc1ccc(-c2cc(C(=O)N/N=C\c3cnn(C)c3C)c3ccccc3n2)cc1C	-12%	?	0	11µM*	-3
CC12CCC(=O)N1C(C(=O)NCc1ccccc1Cl)CS2 (stereo unspecified)	-19%	.	2	.	-1
C[C@H](N=C(NC#N)Nc1ccncc1)C(C)(C)C	.	-3%	.	-21%	.
Clc1cccc(Cl)c1/C=C/c1nc2ccccc2[nH]1	.	?	?	11µM*	-2
Cc1nc(CNC(=O)CC2C(=O)NCCN2Cc2ccc(F)cc2)cs1 (stereo unspecified)	5%	-2%	-2	4%	9
C(=C\c1nc(N2CCCC2)c2ccccc2n1)/c1ccccc1	0%	-7%	-5	44%	-1
COCCNC(=O)/C(C#N)=C/C=C/c1ccccc1[N+](=O)[O-]	-9%	-16%	0	13µM*	-3
Nc1c(-c2n[nH]c(=S)n2-c2ccc(Cl)cc2Cl)cnn1-c1ccccc1	2%	-19%	0	2.8µM*	-9
CN(N=O)C(=O)N[C@H]1[C@@H](O)[C@H](O)[C@H](CO)O[C@@H]1O	.	1%[17 µM]	.	7%[2.98 µM]	.
O=C(NC(=S)Nc1nc(-c2ccccc2)cs1)c1cccnc1	8%	-13%	1	4µM*	-1
COC(=O)[C@@]1(Cc2ccccc2)[C@H]2c3cc(C(=O)N(C)C)n(Cc4cc(F)c(F)c(F)c4)c3C[C@H]2CN1C(=O)c1ccccc1	.	9%	.	?	.
CC(C)(C)c1cc(Cc2ccccc2)[nH]n1	.	-1%	0	18µM*	3
CC(=O)c1cccc(N(C(=O)CNC(=O)c2cccs2)C(C(=O)NCC2CCCO2)c2ccccc2)c1 (stereo unspecified)	2%	6%	4	14%	5
CCCn1c(NC(=O)c2ccc(F)cc2)nc2ccccc21	-3%	2.5µM*	8	0.32µM*	-8
COC(=O)c1ccccc1NC(=S)NC(=O)C1CC1	2%	-20%	0	13µM*	-14
CCCCNC(=O)/C=C/c1ccc(OC)c(Br)c1	.	-9%[0.365 µM]	?	-33%	-19
CC(=NNc1nc2ccccc2s1)c1ccncn1	5%	.	.	.	.
